Laboratory results from PubChem BioAssay (EPA / NIEHS).
Inconclusive results are not listed. The source made the active and inactive calls. The calls were made as follows, unless noted: active = hit-call score of the fitted dose curve at least 0.9, where 1 is the maximum; inactive = score below 0.9.

How the values were obtained:
[1] = CCTE_Shafer_MEA_dev_firing_rate_mean: CCTE's Neural Network Formation Assay for Mean Firing Rate, Shafer Lab (AID 2284031)
In short: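 Primary rat cortical neurons on 48-well MEA plates, exposed from plating day 0 with dosing renewed on DIV 5 and 9. Mean well firing rate over active electrodes, recorded days 5, 7, 9, 12, summarised as trapezoidal AUC.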

[2] = CCTE_Shafer_MEA_dev_per_burst_spike_percent: CCTE's Neural Network Formation Assay for Percent of Spikes in a Burst, Shafer Lab (AID 2284032)
In short: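 Rat primary cortical neurons on 16-electrode MEA wells, dosed from plating day 0 for 12 days with renewal on DIV 5 and 9; spikes-in-bursts percentage averaged over bursting electrodes, collapsed as AUC across days 5, 7, 9, 12; loss direction versus DMSO.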

[3] = CCTE_Shafer_MEA_dev_active_electrodes_number: CCTE's Neural Network Formation Assay for Number of Active Electrodes, Shafer Lab (AID 2284040; active = hit-call score of the fitted dose curve at least 0.9, where 1 is the maximum)
In short: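 Primary rat cortical neurons on 16-electrode MEA wells, exposed from day 0 through day 12 with compound renewed at DIV 5 and 9 feeds. Active electrodes (mean firing ≥5 spikes/min) counted at DIV 5, 7, 9, 12; trapezoidal AUC across days, loss-of-signal versus DMSO.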

[4] = CCTE_Shafer_MEA_dev_burst_rate: CCTE's Neural Network Formation Assay for Burst Rate, Shafer Lab (AID 2284042)
In short: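 Primary rat cortical neurons on PEI-coated 48-well MEA plates (laminin added with cells at plating) (16 electrodes/well), exposed from plating to day 12, dosing renewed at DIV 5 and 9. Burst rate averaged over active electrodes, recorded DIV 5, 7, 9, 12, summarized as AUC; loss versus DMSO.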

[5] = CCTE_Shafer_MEA_dev_bursting_electrodes_number: CCTE's Neural Network Formation Assay for Number of Bursting Electrodes, Shafer Lab (AID 2284043; active = hit-call score of the fitted dose curve at least 0.9, where 1 is the maximum)
In short: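 Primary rat cortical neurons plated on 16-electrode MEA wells, exposed from day 0 with compound renewed at DIV 5 and 9. Electrodes bursting ≥1 burst per 2 min counted on days 5, 7, 9 and 12; trapezoidal AUC across days, fitted for loss versus DMSO.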

[6] = CCTE_Shafer_MEA_dev_per_burst_interspike_interval: CCTE's Neural Network Formation Assay for Burst Interspike Interval, Shafer Lab (AID 2284044);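 also: mean spike spacing inside bursts as AUC over recordings on days 5 7 9 12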
In short: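 Rat cortical primary cultures, 16 electrodes/well; compound from plating, renewed with full media change DIV 5 and 9. Spikes via adaptive detector; per-burst ISI well-mean over active bursting electrodes; AUC of DIV 5/7/9/12 recordings; loss-direction fit vs DMSO.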

[7] = CCTE_Shafer_MEA_dev_burst_duration_mean: CCTE's Neural Network Formation Assay for Mean Burst Duration, Shafer Lab (AID 2284045)
In short: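 Primary rat cortical neurons on 48-well 16-electrode MEA plates, exposed from day 0 with renewal at DIV 5 and 9; spontaneous activity recorded on days 5, 7, 9, 12. Well-mean burst duration across bursting electrodes, collapsed as trapezoidal AUC; DMSO baseline.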

[8] = CCTE_Shafer_MEA_dev_interburst_interval_mean: CCTE's Neural Network Formation Assay for Mean Interburst Interval, Shafer Lab (AID 2284046);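 also: well-mean interburst interval of bursting electrodes as AUC over four recording days; curve fitted for decrease in interburst interval relative to DMSO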
In short: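 Recordings on days 5, 7, 9 and 12 give well-mean interburst interval across actively bursting electrodes, summarized as area under the curve. Cultures: rat cortical neurons, continuous exposure from day 0, compound renewed at feeds; decrease analyzed versus DMSO.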

[9] = CCTE_Shafer_MEA_dev_inter_network_spike_interval_mean: CCTE's Neural Network Formation Assay for Mean Inter-network Spike Interval, Shafer Lab (AID 2284047)
In short: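 Primary rat cortical neurons on 16-electrode MEA wells, exposed from plating day 0 through DIV 12, compound renewed at DIV 5 and 9 media changes. Mean interval between network-spike peaks recorded DIV 5, 7, 9, 12; collapsed as trapezoidal AUC, fitted downward versus DMSO.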

[10] = CCTE_Shafer_MEA_dev_network_spike_number: CCTE's Neural Network Formation Assay for Number of Network Spikes, Shafer Lab (AID 2284048)
In short: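 Primary rat cortical neurons on PEI/laminin 48-well MEA plates, dosed from plating day 0 for 12 days, renewed at DIV 5 and 9. Network spike counts recorded DIV 5, 7, 9, 12, collapsed as trapezoidal AUC; DMSO baseline.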

[11] = CCTE_Shafer_MEA_dev_network_spike_peak: CCTE's Neural Network Formation Assay for Mean Number of Electrodes in Network Spike, Shafer Lab (AID 2284049)
In short: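 Network-spike peak electrode count from recordings on days 5, 7, 9 and 12 was combined as trapezoidal area under the curve. Rat cortical cultures were treated continuously from plating, with compound renewed at each feed (DIV 5, 9); fits versus DMSO.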

[12] = CCTE_Shafer_MEA_dev_spike_duration_mean: CCTE's Neural Network Formation Assay for Mean Spike Duration, Shafer Lab (AID 2284051);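 also: mean network spike duration pooled as area under curve over DIV 5 to 12 recordings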
In short: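 Primary rat cortical neurons on 16-electrode MEA wells (PEI-coated, laminin in plating drop), exposed from plating through DIV 12 with compound renewed at DIV 5 and 9. Mean network-spike duration recorded DIV 5, 7, 9, 12; trapezoidal AUC across days, DMSO baseline.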

[13] = CCTE_Shafer_MEA_dev_network_spike_duration_std: CCTE's Neural Network Formation Assay for Standard Deviation of Network Spike Duration, Shafer Lab (AID 2284052);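 also: area under curve of spike duration SD across recording days 5 to 12; hits are decreases in network spike duration SD versus DMSO vehicle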
In short: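 Primary rat cortical neurons on PEI-coated 16-electrode MEA wells, exposed from plating day 0 through day 12 with compound renewed at DIV 5 and 9. Network spike duration SD recorded on days 5, 7, 9, 12, collapsed as trapezoidal AUC; loss-of-signal fit versus DMSO.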

[14] = CCTE_Shafer_MEA_dev_per_network_spike_spike_number_mean: CCTE's Neural Network Formation Assay for Mean Number of Spikes in a Network Spike, Shafer Lab (AID 2284053)
In short: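 Primary rat cortical neurons on 48-well, 16-electrode MEA plates were exposed from plating to DIV 12, with dosing renewed on DIV 5 and 9. Spikes per network spike (0.05 s peak window) were recorded on DIV 5, 7, 9 and 12 and collapsed as trapezoidal AUC versus DMSO.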

[15] = CCTE_Shafer_MEA_dev_per_network_spike_spike_percent: CCTE's Neural Network Formation Assay for Percent of Spikes in a Network Spike, Shafer Lab (AID 2284054)
In short: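 Rat primary cortical neurons were grown on 48-well MEA plates (16 electrodes/well), exposed from plating day 0 through day 12, with treatment renewed on DIV 5 and 9. Percent of spikes within 0.05 s network-spike peaks was measured, summarised as AUC across days 5, 7, 9, 12.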

[16] = CCTE_Shafer_MEA_dev_LDH: CCTE's Lactate Dehydrogenase Assay for Cytotoxicity in the Neural Network Formation Assay, Shafer Lab (AID 2284068; active = hit-call score of the fitted dose curve at least 0.9, where 1 is the maximum;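 also: exposure for twelve days from plating with re-dosing on DIV 5 and 9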)
In short: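 Primary rat cortical neurons were plated on PEI/laminin MEA plates and exposed from day 0 for twelve days, with compound renewed at DIV 5 and 9. Cytotoxicity was determined by spectrophotometric LDH assay relative to DMSO.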

[17] = CCTE_Shafer_MEA_dev_mutual_information_norm: CCTE's Neural Network Formation Assay for Mutual Information Normalization, Shafer Lab (AID 2284091)
In short: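 Primary rat cortical neurons on PEI-coated 48-well MEA plates, 1.5 x 10^5 cells/well, exposed from day 0 through day 12 with re-dosing at DIV 5 and 9. Mutual information between electrodes recorded days 5, 7, 9, 12; trapezoidal AUC, loss-of-signal fit versus DMSO.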

[18] = CCTE_Shafer_MEA_dev_correlation_coefficient_mean: CCTE's Neural Network Formation Assay for Mean Correlation Coefficient, Shafer Lab (AID 2284093)
In short: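 Spontaneous activity recorded on days 5, 7, 9 and 12 post-plating; pairwise spike correlations are averaged across active electrodes and collapsed to an area-under-curve. Rat cortical cultures are dosed from plating through 12 days, with compound renewed at media changes.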

[19] = UKN2_HCS_IMR90_neural_migration: University of Konstanz (UKN) Leist Lab Neural Crest Cell Migration Assay in human induced IMR90 Pluripotent Stem Cells (UKN2) (AID 2284204); settings: actives raise or lower the signal
In short: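 iPSC-derived IMR90 neural crest cells seeded around stoppers on PLO/laminin/fibronectin; migration started in N2-S medium with EGF/FGF, compounds added after 24 h for 24 h. Migration into cell-free area imaged after calcein-AM/Hoechst staining; bidirectional fit versus DMSO.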

[20] = IUF_NPC1b_proliferation_BrdU_72hr: Leibniz Research Institute for Environmental Medicine (IUF) 72-hour Neural Progenitor Cell Bromodeoxyuridine (BrdU) Proliferation Assay (NPC1b) (AID 2284207)
In short: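 BrdU luminescence ELISA quantified DNA synthesis over the last 16 h of a 72 h exposure, fitted against DMSO. Primary hNPC spheres from gestational week 16-19 cortex grown with EGF/FGF at 37C, pH 7.2-7.6.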

[21] = IUF_NPC1a_proliferation_area_72hr: Leibniz Research Institute for Environmental Medicine (IUF) 72-hour Neural Progenitor Cell Proliferation Area Assay (NPC1a) (AID 2284208)
In short: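 Read-out: increase in sphere area over 72 h by automated phase-contrast imaging, fitted in positive direction versus DMSO baseline. One hNPC sphere (0.25-0.35 mm) per well in EGF/FGF medium; growth-factor withdrawal served as positive control.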

[22] = IUF_NPC1_viability_72hr: Viability Assessment at 72 hours in the Leibniz Research Institute for Environmental Medicine (IUF) Neural Progenitor Cell Proliferation Assay (NPC1) (AID 2284209)
In short: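 Single spheres (0.25-0.35 mm) of human fetal cortex-derived neural progenitor cells were grown in proliferation medium with EGF and FGF at 37C and 5% CO2. They were exposed for 72 h without renewal, and viability was read by alamar blue resorufin fluorescence.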

[23] = CCTE_Mundy_HCI_Cortical_Synap_Neur_Matur_NeuriteSpotCountPerNeuriteLength: CCTE's Synaptogenesis and Neurite Maturation Assay in rat cortical cells for Neurite Spot Count per Neurite Length, Mundy Lab (AID 2284210)
In short: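 Rat primary cortical cultures, AraC added at DIV 5 to suppress glia; chemical exposure from DIV 7 to DIV 12. Fixed cells stained for MAP2 and synaptophysin plus Hoechst; synaptophysin puncta per neurite length quantified by high-content imaging, relative to DMSO.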

Measured: AC50

C[C@@H]1CC[C@@H](C(C)(C)O)[C@H](O)C1
active: [20] 8.23 µM
inactive: all other assays above
